# Measurements taken from PubChem BioAssay AID1220 (Sanford-Burnham Center for Chemical Genomics, 2008).
# Screen size: about 190,000 compounds; about 1,300 (0.68%) were called active. The sample holds actives, similar compounds and a random draw of the others, so the mix is not that of the screen. Values without a mark were called inactive. No stated cut-off is given here; in the data, active means inhibition above about 50%; inactive means the rest.
# Target: Mannose-6-phosphate isomerase (Homo sapiens) (UniProt P34949)
# Sequence (P34949 whole entry, looked up): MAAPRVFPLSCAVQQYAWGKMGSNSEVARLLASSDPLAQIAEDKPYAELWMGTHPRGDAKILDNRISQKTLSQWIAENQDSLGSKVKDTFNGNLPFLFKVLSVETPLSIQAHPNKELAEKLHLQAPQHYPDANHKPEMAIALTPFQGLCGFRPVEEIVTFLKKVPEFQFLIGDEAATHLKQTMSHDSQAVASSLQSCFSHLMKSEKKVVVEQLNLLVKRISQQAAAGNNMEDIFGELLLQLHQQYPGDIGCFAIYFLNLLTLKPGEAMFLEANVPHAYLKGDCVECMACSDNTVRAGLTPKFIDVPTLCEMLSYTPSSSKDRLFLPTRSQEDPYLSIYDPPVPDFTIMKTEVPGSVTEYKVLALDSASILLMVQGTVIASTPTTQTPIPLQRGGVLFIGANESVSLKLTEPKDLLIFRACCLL
# Test: human PMI inhibitors, high substrate, primary screen, biochemical, fluorescence intensity, high mannose 6-phosphate (AID 1220)
# Conditions: recombinant PMI enzyme, coupled fluorescence intensity; at 20 µM; active compounds read high
row,Structure (SMILES),inhibition
1,N=C(N)Cc1ccccc1Sc1ccccc1,-7.9%
2,COc1cc(/C=C2/C(C)=C(C#N)c3nc(N)c(C#N)c(C)c32)ccc1OCC(=O)O,50.9% (active)
3,CCOC(=O)c1c(-c2ccsc2)csc1N,59.8% (active)
4,Cc1cc(C)c(NC(=O)CS)c(Cl)c1,-11.6%
5,Cc1cc(C)nc(SCc2ccc(C(=O)N/N=C/c3ccccc3C(=O)O)cc2)n1,-6.2%
6,CC1CCC(NC(=O)Cn2cc3c(n2)CCCC3)CC1 (stereo not drawn),3.7%
7,CC(C)OCc1c(C(=O)OC/C(O)=C(\C#N)c2nc3ccccc3[nH]2)oc2ccccc12,28.4%
8,CCOc1cc(N2CCOCC2)c(OCC)cc1NC(C)C(=O)N1CCN(CC)CC1 (stereo not drawn),57.1% (active)
9,O=[N+]([O-])c1cc([N+](=O)[O-])c2c(=Nc3ccccc3)n(-c3ccccc3)n(O)c2c1,52.9% (active)
10,CCNC(=S)Nc1scc(-c2ccccc2)c1C(=O)OCC,52.2% (active)
11,COc1ccc(N2CCN(CC(=O)Nc3sccc3C#N)CC2)cc1,18.8%
12,O=C1c2ccccc2-c2onc3c(Oc4ccccc4)cc(O)c1c23,-4.7%
13,CC(C)Cc1nc2oc3c(N4CCN(CCO)CC4)ncnc3c2c2c1CCCC2,2%
14,Cc1cccc(N2CCC(N3CCN(C4CCCCC4)C(CCO)C3)CC2)c1C (stereo not drawn),22.8%
15,O=C(CCl)Nc1cc(S(=O)(=O)N2CCCCCC2)ccc1Cl,4.5%
16,CCc1ccc(C(=O)NN(C(=O)c2ccc(CC)cc2)C(C)(C)C)cc1,14.2%
17,COc1cccc(NCCC(=O)c2cccc([N+](=O)[O-])c2)c1,62.3% (active)
18,Cc1noc(C)c1C(=O)N1CCN(Cc2ccc3c(c2)OCO3)CC1,6.8%
19,O=C(CN(c1ccc(Br)cc1)S(=O)(=O)c1ccc(Cl)c([N+](=O)[O-])c1)NCCc1ccccc1,-3.9%
20,O=C(Nc1ccc2c(c1)CCC2)c1ccccc1F,-3.5%
21,CC1=C(C#N)C(=O)NC(=O)/C1=C\c1ccc(-c2ccc(C)cc2[N+](=O)[O-])o1,48.6%
22,CCOC(=O)C1=C(C)Nc2ncnn2C1c1ccccc1F (stereo not drawn),-19.1%
23,COc1cc(C(F)(F)F)nc(-c2ccccn2)n1,4.9%
24,Cc1nc(-c2ccccc2)ccc1C(=O)O,0.4%
25,Cc1cc(C)nc(/N=C2\NC(=O)CC(C(=O)O)N2c2ccc(F)c(Cl)c2)n1 (stereo not drawn),-5.5%
26,COc1cc(/C=C(\C#N)C(=O)NCCc2ccccc2)cc(OC)c1O,57.6% (active)

row,Structure (SMILES),inhibition
1,O=C(Nc1ccc([N+](=O)[O-])cc1)C1C(c2ccccc2)=C1c1ccccc1,1.6%
2,CN=c1scc(-c2cccs2)n1/N=C/c1ccc(O)c(O)c1O,34.6%
3,Nc1nc(-c2ccc(-c3ccccc3)cc2)cs1,-2.8%
4,CC12CC(NC(=O)N1c1cccc(C(=O)N3CCN(c4ccccn4)CC3)c1)c1ccccc1O2 (stereo not drawn),-3.4%
5,CCCc1n(CC)c2ccccc2[n+]1CC(O)COC1CCCCC1 (stereo not drawn),-2.9%
6,COC(=O)C1=C2SC(C)C(=O)N2C(N)=C(C#N)C1c1ccc(OC)c(OC)c1 (stereo not drawn),51.3% (active)
7,COc1ccc(OC)c(NS(=O)(=O)c2cc(OC)ccc2OC)c1,2.8%
8,COc1cc(OC)c(Cl)cc1N,44.9%
9,Cc1cc(NC(=O)COc2cccc3cccnc23)no1,51.1% (active)
10,COCCn1nnnc1C(C(C)C)N1CCSCC1 (stereo not drawn),-8%
11,Cc1ccccc1OCCOc1ccccc1C=C(C#N)C#N,16.3%
12,Cc1ccc2c(c1)NC(=O)C(CC(=O)NCCCN1CCN(c3cc(C)ccc3C)CC1)O2 (stereo not drawn),9.9%
13,CCCCCn1c(N)c(C#N)c2nc3ccccc3nc21,42.7%
14,CCN1/C(=N\N)c2cccc3cccc1c23,-13%
15,CCN1/C(=C/c2ccc3cc(C)ccc3[n+]2CC)Sc2ccccc21,-14.4%
16,Oc1ccc(-c2cn3c(n2)SCC3)cc1O,53.1% (active)
17,O=C(Cc1ccccc1)N/N=C/c1ccc(-c2ccc([N+](=O)[O-])cc2)o1,14.3%
18,CN1CCN(CC(=O)Nc2ccccc2[N+](=O)[O-])CC1,-2.9%
19,COc1ccc(C)cc1-n1c(SCC(=O)Nc2cc(C)on2)nc2ccccc2c1=O,10.8%
20,CCC(=O)Nc1ccc(Cl)c(NC(=O)c2ccc(Br)o2)c1,1.8%
21,CCOC(=O)N/N=C1\CC(C)CC(C)(C)C1 (stereo not drawn),4.2%
22,COc1cc(C2C(C#N)=C(N)Oc3c2ccc2ccccc32)ccc1OCC(=O)Nc1ccc(C)cc1 (stereo not drawn),24.1%
23,O=[N+]([O-])c1ccccc1Nc1ccccc1,-3.7%
24,N=C1S/C(=C\c2ccccc2F)C(=O)N1c1ccc(F)cc1,3.1%
25,COc1cc(CNn2cn[nH]c2=S)cc(Br)c1OCc1ccccc1F,0.2%
26,COC(=O)C1=C(C)N(Cc2ccco2)C(=O)/C1=C\c1ccc([N+](=O)[O-])cc1,-22%

row,Structure (SMILES),inhibition
1,COc1cc(NC(C)CCCN)c2ncccc2c1Oc1ccccc1 (stereo not drawn),56.6% (active)
2,Cc1cccc(NC(=O)c2ccoc2C)n1,9.2%
3,CC1=CC(C)(C)Nc2ccccc21,23.6%
4,O=C(CCNC(=O)Cn1ccc2ccccc2c1=O)NCCCN1CCOCC1,10.9%
5,CN(C)CCNC(=O)C1CC(=O)N(c2ccc(F)c(Cl)c2)C1 (stereo not drawn),-1.8%
6,COc1ccccc1NC(=O)CN1CCC(n2c(C)nc3cc(F)ccc32)CC1,-4.8%
7,CC1CCC(C(C)C)C(OC(=O)COC(=O)c2cccn2C)C1 (stereo not drawn),16%
8,CC(C(=O)NC1CCCC1)N(Cc1ccco1)C(=O)c1snc(C(=O)NC2CCCC2)c1N (stereo not drawn),4%
9,COc1cc(C(=O)O/N=C2\CCCc3c2ccc(OC)c3[N+](=O)[O-])cc(OC)c1OC,13.8%
10,N#C/C(=C1\C(=O)Nc2c(Cl)cc(Cl)cc21)c1nnc2n1CCCCC2,51% (active)
11,O=C(/C=C/c1ccc(-c2ccccc2[N+](=O)[O-])o1)c1ccc(F)cc1,34.1%
12,CCOC(=O)c1ccccc1NC(=O)COC(=O)C1=COCCO1,3.8%
13,Cc1ccc(CNC(=O)CCc2nc3ccccc3c(=O)[nH]2)cc1,2.2%
14,COc1cc([N+](=O)[O-])cc2sc(NC(=O)C(C)(C)C)nc12,17%
15,CCCCNC(=O)CSc1nc2ccccc2c(=O)n1C1CCCC1,0.1%
16,COc1ccc2c(C)cc(=O)[nH]c2c1,-3%
17,O=C(NNC(=S)Nc1ccccc1)c1ccc2ncccc2c1,-9.6%
18,CCOCCNC(=O)c1ccc2c3c(cccc13)CC2,-8.4%
19,O=C1C2C3C=CC(C3)C2C(=O)N1c1ccccc1OS(=O)(=O)c1ccccc1 (stereo not drawn),-5%
20,COc1cccc(-n2c(Cc3cc(=O)[nH]c(=O)[nH]3)nnc2SCC(=O)N2CCC(C)CC2)c1,3.3%
21,CN(Cc1cc([N+](=O)[O-])c2cccnc2c1O)C1CCCCC1,51.8% (active)
22,CC1CCc2c(C(=O)Oc3cccc(-n4cnnn4)c3)csc2C1 (stereo not drawn),15.6%
23,CCOC(=O)c1c(-c2cccc([N+](=O)[O-])c2)csc1NC(=O)C1CCCCC1,24%
24,Cc1c(NC(=O)COc2cccc3c2OC(C)(C)C3)c(=O)n(-c2ccccc2)n1C,-6.1%
25,O=C(/C=C/c1ccc(Br)o1)NCCCN1CCOCC1,-2.7%
26,O=C(c1cc(F)c(F)cc1Cl)N1CCN(c2ccc([N+](=O)[O-])c3ncccc23)CC1,46.1%

row,Structure (SMILES),inhibition
1,C1CCCN(c2nc3nonc3nc2N2CCCCCC2)CC1,-3.2%
2,O=C1NC(Cc2ccccc2)C(=O)N1Cc1cc([N+](=O)[O-])cc2c1OCOC2 (stereo not drawn),-4.9%
3,CCNC(=S)Nc1ccc(Cl)c(C(F)(F)F)c1,7.2%
4,CCN(CC)c1ccc(C=Nc2cc(C)cc(C)c2)c(O)c1,52.8% (active)
5,COC(=O)c1cc(OC)c(OC)cc1NC(=S)Nc1cccc(C(C)=O)c1,-8%
6,Cc1cc(N/N=C/c2ccc(O)c(C)c2O)nc(-c2ccccc2O)n1,33.4%
7,COc1cc(OC)c(OC)cc1CN1CCN(Cc2ccc(SC)cc2)CC1,10.2%
8,CN1CCC(=NOc2ccc([N+](=O)[O-])cc2)CC1,-6.9%
9,COc1ccc(O)c(CNc2ccccc2F)c1,17.2%
10,Cc1c(Cl)sn(-c2ccc(Cl)cc2)c1=O,-4.6%
11,CC(=O)C1=C(C)OC(N)=C(C#N)C1c1cccnc1 (stereo not drawn),42.6%
12,COC(=O)CN1C(=O)C2(C(C#N)=C(N)Oc3c2c(C)nn3-c2ccccc2)c2ccccc21 (stereo not drawn),58.9% (active)
13,C=CCN(C(=O)CCC(=O)Nc1cc(C)on1)C(C(=O)NC1CCCC1)c1cccnc1 (stereo not drawn),12.1%
14,O=C(/C=C/c1cccs1)NC1CC1,-8.9%
15,CC(C)C/C(O)=C/c1nc2cc(Cl)ccc2oc1=O,55.1% (active)
16,Cc1cccc(C)c1N=Cc1c(C(F)(F)F)[nH][nH]c1=O,0.2%
17,Oc1[nH]c2ccccc2c1C=Nc1ccc2c(c1)OCO2,8.6%
18,O=C1c2ccccc2C(Nc2ccc3c(c2)OCO3)N1Cc1ccc2c(c1)OCO2 (stereo not drawn),23.7%
19,CCNc1nc(NCC)n2c(SCC(=O)c3ccc(C(C)C)cc3)nnc2n1,-21%
20,Cc1[nH][nH]c(=O)c1C(c1c(C)[nH][nH]c1=O)c1cn(Cc2ccc(F)cc2)c2ccccc12,57.2% (active)
21,COc1cc2cnncc2cc1OC,-4.8%
22,COc1ccc(C(=O)/C=C/Nc2ccc([N+](=O)[O-])cc2)cc1,-10.3%
23,Cc1ccc(NCc2ccc(Cl)nc2)c(NCc2ccc(Cl)nc2)c1,-88.3%
24,COc1cc(C=C(c2nc3ccccc3s2)c2nc3ccccc3s2)cc(OC)c1O,54.4% (active)
25,O=C(Nc1nc2ccc(F)cc2s1)C1CCN(S(=O)(=O)c2cc([N+](=O)[O-])ccc2Cl)CC1,13.7%
